Test [1] is described as follows: Quantitative High-Throughput drug screen in 47 multiple myeloma cell lines against the NCATS MIPE library collection: KMS28PE_JCRB cell viability assay (AID 1918983). Also: nearly all actives have a fitted effect of over 35% in size. An outline of the steps:
(§1)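 qHTS format: cells plated (500/well), pin-dosed with MIPE 4.0 compounds, kept 48 h at 37 °C. Readout was CellTiter-Glo luminescence, median RLU.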

The nature of test [2]: Quantitative High-Throughput drug screen in 47 multiple myeloma cell lines against the NCATS MIPE library collection: KMS34_JCRB cell viability assay (AID 1918985). Also: nearly all actives have a fitted effect of over 40% in size. An outline of the steps:
as §1

A short description of test [3]: Quantitative High-Throughput drug screen in 47 multiple myeloma cell lines against the NCATS MIPE library collection: OPM1_PLB cell viability assay (AID 1918989). Also: nearly all actives have a fitted effect of over 40% in size. An outline of the steps:
as §1

Test [4] can be described thus: Quantitative High-Throughput drug screen in 47 multiple myeloma cell lines against the NCATS MIPE library collection: U266_ATCC cell viability assay (AID 1919864). Also: nearly all actives have a fitted effect of over 35% in size. In a few lines: as §1
A short description of test [5]: Quantitative High-Throughput drug screen in 47 multiple myeloma cell lines against the NCATS MIPE library collection: XG6_PLB cell viability assay (AID 1919865). Also: nearly all actives have a fitted effect of over 40% in size. An outline of the steps: as §1
Test [6] is described as follows: Quantitative High-Throughput drug screen in 47 multiple myeloma cell lines against the NCATS MIPE library collection: VP6_DJ cell viability assay (AID 1919867). Also: nearly all actives have a fitted effect of over 40% in size. An outline of the steps:
as §1

Test [7] in a line: Quantitative High-Throughput drug screen in 47 multiple myeloma cell lines against the NCATS MIPE library collection: PCM6_Riken cell viability assay (AID 1919870). Also: nearly all actives have a fitted effect of over 30% in size. In a few lines: as §1
A short description of test [8]: Quantitative High-Throughput drug screen in 47 multiple myeloma cell lines against the NCATS MIPE library collection: RPMI8226_ATCC cell viability assay (AID 1919871). Also: nearly all actives have a fitted effect of over 30% in size. In a few lines:
as §1

The nature of test [9]: Quantitative High-Throughput drug screen in 47 multiple myeloma cell lines against the NCATS MIPE library collection: OPM2_DSMZ cell viability assay (AID 1919872). Also: nearly all actives have a fitted effect of over 30% in size. In a few lines: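 CellTiter-Glo ATP luminescence gave viability after 48 h compound treatment at 37C of 500 multiple myeloma cells per well. Normalisation used DMSO-only wells as 100% and media-only wells as 0% viability; primary qHTS of approved and investigational drugs.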

A short description of test [10]: Quantitative High-Throughput drug screen in 47 multiple myeloma cell lines against the NCATS MIPE library collection: OCIMY7_PLB cell viability assay (AID 1918987). Also: nearly all actives have a fitted effect of over 65% in size. The settings on record: OCI-MY7 myeloma viability, CellTiter-Glo ATP, 48 h; viability (% of DMSO): at 45.8 µM (top of the series). An outline of the steps:
as §1

Test [11] in a line: Quantitative High-Throughput drug screen in 47 multiple myeloma cell lines against the NCATS MIPE library collection: XG1_PLB cell viability assay (AID 1919866). Also: nearly all actives have a fitted effect of over 35% in size. An outline of the steps: as §1
Test [12] is described as follows: Quantitative High-Throughput drug screen in 47 multiple myeloma cell lines against the NCATS MIPE library collection: PE2_PLB cell viability assay (AID 1919869). Also: nearly all actives have a fitted effect of over 35% in size. In a few lines:
as §1

The nature of test [13]: Quantitative High-Throughput drug screen in 47 multiple myeloma cell lines against the NCATS MIPE library collection: KMS11_JCRBsus cell viability assay (AID 1919873). Also: nearly all actives have a fitted effect of over 50% in size. An outline of the steps: as §1
A short description of test [14]: Quantitative High-Throughput drug screen in 47 multiple myeloma cell lines against the NCATS MIPE library collection: OCIMY5_PLB cell viability assay (AID 1918988). Also: nearly all actives have a fitted effect of over 65% in size. In a few lines:
as §1

The nature of test [15]: Quantitative High-Throughput drug screen in 47 multiple myeloma cell lines against the NCATS MIPE library collection: UTMC2_PLB cell viability assay (AID 1919868). Also: nearly all actives have a fitted effect of over 55% in size. The conditions noted are these: CellTiter-Glo ATP luminescence, 48 h; viability (% of DMSO control): at 45.8 µM (top of the series). In a few lines: as §1
A general note: In ATP-based viability assays light output follows the ATP content of the culture.

Test [16] is described as follows: Quantitative High-Throughput drug screen in 47 multiple myeloma cell lines against the NCATS MIPE library collection: SKMM1_PLB cell viability assay (AID 1919863). Also: nearly all actives have a fitted effect of over 35% in size. The conditions noted are these: SKMM1 myeloma viability, CellTiter-Glo ATP, 48 h; viability: hits give low values. An outline of the steps: as §1
A short description of test [17]: Quantitative High-Throughput drug screen in 47 multiple myeloma cell lines against the NCATS MIPE library collection: KMS28BM_JCRB cell viability assay (AID 1919874). Also: nearly all actives have a fitted effect of over 35% in size. In a few lines: as §1

Inconclusive results are not listed. Values without a mark were called inactive. Activity calls are given as the source filed them. Calls follow the shape of the dose curve; as a rule, active = well fitted cell-killing curve with a large enough effect; inconclusive = small, poorly fitted or top-dose-only effect, or effect the other way; inactive = no such curve, though single readings can be large or run the other way.

The record followed here is PubChem BioAssay (NCATS).
Potency is read from the fitted curve at half-maximal effect.

Regarding `OCCn1cc(-c2ccc3c(c2)CCC3=NO)c(-c2ccncc2)n1`, the Potency result in [1], in [2], in [3], in test [8] and in [9] was “inactive” each time. The Potency is 23.5 µM (active) in [4], 13.2 µM (active) in test [5], 16.6 µM (active) in test [6] and 20.9 µM (active) in test [7].
On to `c1cc(OCCN2CCCCC2)cc(-c2n[nH]c3ccc(-c4ncn[nH]4)cc23)c1`, for which the Potency in test [1] was 16.6 µM (active); in test [10], 5.26 µM (active); in test [4], 18.7 µM (active); in test [5], 5.26 µM (active); in test [11], 8.33 µM (active); in test [6], 11.8 µM (active). In addition, the Potency is 10.5 µM (active) in [12], 16.6 µM (active) in test [7] and 16.6 µM (active) in test [13].
Regarding `NC(N)=Nc1nc(CSCCC(N)=NS(N)(=O)=O)cs1`, the Potency result in test [1], in test [2] and in test [13] was “inactive” each time. The Potency in [10] is 10.5 µM (active); in test [14] it was 29.6 µM (active); in test [3], 16.6 µM (active); in test [4], 20.9 µM (active); in test [5] it was 6.62 µM (active); in test [6], 5.26 µM (active). Besides, the Potency in test [15] is 9.35 µM (active); in test [12] it was 20.9 µM (active); in test [7], 14.8 µM (active).
For `CCC[C@H](Nc1nc(-c2ccc(NC(=O)NCC)c(OC)c2)ncc1C)c1cccnc1`, the Potency was 0.0148 µM (active) in test [1]; 5.9 nM (active) in [2]; 0.0166 µM (active) in [14]; 0.003 µM (active) in test [16]; 0.001 µM (active) in test [15]; 0.001 µM (active) in test [12]. The Potency in test [8] is 0.0264 µM (active); in [9], 8.3 nM (active); in test [13], 0.0012 µM (active).
Regarding `Cc1ccccc1C(=O)c1ccc(Nc2ccc(Br)cc2N)cc1Cl`, the Potency was 14.8 µM (active) in [1]; 11.8 µM (active) in test [10]; 10.5 µM (active) in [14]; 16.6 µM (active) in [3]; 16.6 µM (active) in test [16]; 11.8 µM (active) in [4]. For the same molecule, the Potency is 18.7 µM (active) in test [5]; 16.6 µM (active) in test [6]; 18.7 µM (active) in test [12]; 11.8 µM (active) in [8]; 23500 nM (active) in test [9]; 18.7 µM (active) in test [13].
Take `Nc1ccc(-c2ccc3ncc4ccc(=O)n(-c5cccc(C(F)(F)F)c5)c4c3c2)cn1`: the Potency in test [1] is 0.0166 µM (active); in test [2], 6.6 nM (active); in test [10] it was 0.0209 µM (active); in test [14], 0.0332 µM (active); in test [16] it was 0.0053 µM (active); in [4], 0.372 µM (active). Moreover, the Potency in test [9] is 5.9 nM (active).
`O=C(CC12CC3CC(CC(C3)C1)C2)Nc1cccc2nc(NCCNCCO)ccc12`: the Potency in test [1] was 16.6 µM (active); in test [10], 0.743 µM (active); in [14], 11.8 µM (active); in test [3], 7.43 µM (active); in [16] it was 16.6 µM (active); in test [4], 23.5 µM (active). Moreover, the Potency in test [5] is 1.18 µM (active); in test [11], 2.96 µM (active); in [6], 4.69 µM (active); in [15], 3.32 µM (active); in test [12], 7.43 µM (active); in [7], 7.43 µM (active). Further, in test [17], the Potency is 23.5 µM (active).
For `O=C(C=Cc1ccc(O)cc1)c1ccc(O)cc1O`, the Potency in test [1] is 23.5 µM (active); in test [10], 4.69 µM (active); in test [14], 14.8 µM (active); in test [3], 20.9 µM (active); in test [4] it was 23.5 µM (active); in [5] it was 18.7 µM (active). For the same molecule, the Potency in [11] is 16.6 µM (active); in test [6], 18.7 µM (active); in test [12] it was 20.9 µM (active); in test [7] it was 16.6 µM (active); in [13], 10.5 µM (active); in test [17], 14.8 µM (active).
On to `CN1CCN2c3ncccc3Cc3ccccc3C2C1` (stereo not given), for which the Potency result in [1], in test [2], in [3], in [5], in test [6] and in test [15] was “inactive” throughout. For the same molecule, the Potency result in [12], in [7], in test [8], in test [9], in [13] and in test [17] was “inactive” in each case.
As for `Cn1c(=O)c(Oc2ccc(F)cc2F)cc2cnc(NC3CCOCC3)nc21`, the Potency result in test [1], in test [4], in test [9] and in test [17] was “inactive” each time. The Potency in test [2] was 1320 nM (active); in test [14] it was 18.7 µM (active).
For `CN1CCC(COc2cnc(-c3cccc(Cn4nc(-c5cccc(C#N)c5)ccc4=O)c3)nc2)CC1`, the Potency entry in test [1], in test [8], in test [9] and in [17] was “inactive” throughout. In addition, the Potency in test [10] was 0.059 µM (active); in test [14], 0.0469 µM (active); in [3] it was 16.6 µM (active); in [4], 20.9 µM (active); in [5], 0.0332 µM (active); in test [11], 0.332 µM (active). For the same molecule, the Potency in test [15] is 0.526 µM (active); in test [12], 1.05 µM (active); in [7] it was 0.372 µM (active).
As for `CCC[C@H](N[C@@H](C)C(=O)N1[C@@H]2CCCC[C@H]2C[C@H]1C(=O)O)C(=O)OCC`, the Potency result in test [1], in test [2], in test [3], in test [7], in test [13] and in [17] was “inactive” throughout. Also, the Potency in test [16] was 18.7 µM (active); in test [15] it was 1.32 µM (active); in test [8], 9.35 µM (active).
For the molecule `COc1cc(Cl)cn2c(-c3cccc(NC4CNC4)n3)cnc12`, the Potency in test [1] was 20.9 µM (active); in test [10], 9.35 µM (active); in test [14], 13.2 µM (active); in test [16], 9.35 µM (active); in test [5] it was 2.96 µM (active); in test [6], 14.8 µM (active). Further, the Potency was 20.9 µM (active) in test [15] and 14.8 µM (active) in test [7]. For the same molecule, the Potency entry in test [8] and in [9] was “inactive” each time.
Regarding `CN(C)S(=O)(=O)c1ccc2c(c1)C(=Cc1cc3c([nH]1)CCCC3)C(=O)N2`, the Potency in test [1] was 20.9 µM (active); in [2] it was 5900 nM (active); in [10], 3.32 µM (active); in test [14] it was 2.09 µM (active); in [15], 3.32 µM (active); in test [12], 3.72 µM (active). Further, the Potency in [8] was 7.43 µM (active).
For `C[C@@H]1CC=CC=CC=CC=C[C@@H](O[C@@H]2O[C@H](C)[C@@H](O)[C@H](N)[C@H]2O)C[C@@H]2O[C@](O)(C[C@@H](O)C[C@@H]3O[C@@H]3C=CC(=O)O1)C[C@H](O)[C@@H]2C(=O)O`, the Potency in test [1] was 14.8 µM (active); in test [10], 2.96 µM (active); in test [14] it was 11.8 µM (active); in [3] it was 16.6 µM (active); in test [11] it was 4.69 µM (active); in test [6] it was 10.5 µM (active). Moreover, the Potency in test [12] is 9.35 µM (active); in test [7] it was 16.6 µM (active); in test [13], 16.6 µM (active); in [17], 20.9 µM (active).
